# From PubChem BioAssay AID1159580 (chemical genetic matrix, 2015)
# Among all 5,500 compounds or so, about 2,000 (36%) were called active. Not shown: some 18% with an inconclusive outcome. This is one part of the list. Values without a mark were called inactive. Rule as the data show it: active = normalized growth mostly below about 0.91 (no sharp cut-off); inconclusive = no clear call, values can overlap the other calls; inactive = mostly above about 0.92.
# Assay: chemical genetic growth profiling, strain panel (AID 1159580);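 also: tested at 20 µM; growth read once vehicle control cultures reached saturation at 30 °C; 1 = growth at the plate median or of vehicle wells; lower values mean less growth of the strain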
# Conditions: S. cerevisiae deletion strains, growth OD
compound,measurement,setting,value
S=C(Nc1ccc(Cl)cc1Cl)N(c1cccc(Cl)c1)c1nc2ccccc2s1,normalized growth,"locus YAR019C, strain CDC15, hits give low values",0.956
same,normalized growth,"locus YBL105C, strain PKC1, hits give low values",0.96
same,normalized growth,"locus YBR135W, strain CKS1, hits give low values",0.951
same,normalized growth,"locus YBR136W, strain MEC1, hits give low values",0.962
same,normalized growth,"locus YBR160W, strain CDC28, hits give low values",0.964
same,normalized growth,"locus YDL017W, strain CDC7, hits give low values",0.96
same,normalized growth,"locus YDL028C, strain MPS1, hits give low values",0.963
same,normalized growth,"locus YDL101C, strain DUN1, hits give low values",0.987
same,normalized growth,"locus YDL108W, strain KIN28, hits give low values",0.955
same,normalized growth,"locus YDL132W, strain cdc53, hits give low values",0.967
same,normalized growth,"locus YDL214C, strain PRR2, hits give low values",0.821
same,normalized growth,"locus YDR052C, strain DBF4, hits give low values",0.964
same,normalized growth,"locus YDR054C, strain cdc34, hits give low values",0.955
same,normalized growth,"locus YDR226W, strain ADK1, hits give low values",0.954
same,normalized growth,"locus YDR477W, strain SNF1, hits give low values",0.778
same,normalized growth,"locus YER123W, strain YCK3, hits give low values",0.778
same,normalized growth,"locus YER133W, strain GLC7, hits give low values",0.765
same,normalized growth,"locus YFL009W, strain cdc4, hits give low values",0.951
same,normalized growth,"locus YFL029C, strain CAK1, hits give low values",0.962
same,normalized growth,"locus YFR003C, strain YPI1, hits give low values",0.961
same,normalized growth,"locus YFR019W, strain FAB1, hits give low values",0.878
same,normalized growth,"locus YFR028C, strain CDC14, hits give low values",0.949
same,normalized growth,"locus YGR040W, strain KSS1, hits give low values",0.785
same,normalized growth,"locus YGR052W, strain FMP48, hits give low values",0.846
same,normalized growth,"locus YGR092W, strain DBF2, hits give low values",0.598
same,normalized growth,"locus YHR030C, strain SLT2, hits give low values",0.674 (active)
same,normalized growth,"locus YHR079C, strain IRE1, hits give low values",0.779
same,normalized growth,"locus YHR082C, strain KSP1, hits give low values",0.871
same,normalized growth,"locus YHR205W, strain SCH9, hits give low values",0.778
same,normalized growth,"locus YIL147C, strain SLN1, hits give low values",0.963
same,normalized growth,"locus YJL095W, strain BCK1, hits give low values",0.75
same,normalized growth,"locus YJL128C, strain PBS2, hits give low values",0.933
same,normalized growth,"locus YJL157C, strain FAR1, hits give low values",0.794
same,normalized growth,"locus YJR016C, strain ILV3, hits give low values",0.955
same,normalized growth,"locus YJR066W, strain TOR1 (second series), hits give low values",0.714
same,normalized growth,"locus YJR066W, strain TOR1, hits give low values",0.777
same,normalized growth,"locus YKL048C, strain ELM1, hits give low values",0.885
same,normalized growth,"locus YKL067W, strain YNK1, hits give low values",0.835
same,normalized growth,"locus YKL101W, strain HSL1, hits give low values",0.823
same,normalized growth,"locus YKL193C, strain SDS22, hits give low values",0.957
same,normalized growth,"locus YKL203C, strain TOR2, hits give low values",0.849
same,normalized growth,"locus YLR113W, strain HOG1, hits give low values",0.743 (active)
same,normalized growth,"locus YLR133W, strain CKI1, hits give low values",0.783
same,normalized growth,"locus YLR403W, strain SFP1, hits give low values",0.664
same,normalized growth,"locus YML070W, strain DAK1, hits give low values",0.795
same,normalized growth,"locus YMR001C, strain CDC5, hits give low values",0.951
same,normalized growth,"locus YMR205C, strain PFK2 (second series), hits give low values",0.82
same,normalized growth,"locus YMR277W, strain FCP1, hits give low values",0.95
same,normalized growth,"locus YNL006W, strain LST8, hits give low values",0.955
same,normalized growth,"locus YNL020C, strain ARK1, hits give low values",0.763
same,normalized growth,"locus YNL161W, strain CBK1, hits give low values",0.949
same,normalized growth,"locus YNL183C, strain NPR1, hits give low values",0.817
same,normalized growth,"locus YNL207W, strain RIO2, hits give low values",0.955
same,normalized growth,"locus YNL222W, strain SSU72, hits give low values",0.963
same,normalized growth,"locus YNL307C, strain MCK1 (second series), hits give low values",0.784
same,normalized growth,"locus YOL078W, strain AVO1, hits give low values",0.957
same,normalized growth,"locus YOL136C, strain PFK27, hits give low values",0.816
same,normalized growth,"locus YOR061W, strain CKA2, hits give low values",0.712
same,normalized growth,"locus YOR119C, strain RIO1, hits give low values",0.811
same,normalized growth,"locus YOR231W, strain MKK1, hits give low values",0.809
same,normalized growth,"locus YOR329C, strain SCD5, hits give low values",0.962
same,normalized growth,"locus YPL031C, strain PHO85, hits give low values",0.734
same,normalized growth,"locus YPL153C, strain RAD53, hits give low values",0.811
same,normalized growth,"locus YPL204W, strain HRR25, hits give low values",0.719
same,normalized growth,"locus YPL209C, strain IPL1, hits give low values",0.96
same,normalized growth,"locus YPL256C, strain CLN2, hits give low values",0.791 (active)
same,normalized growth,"locus YPR025C, strain CCL1, hits give low values",0.961
same,normalized growth,"locus YPR106W, strain ISR1, hits give low values",0.961
same,normalized growth,"locus YPR111W, strain DBF20, hits give low values",0.949
same,normalized growth,"strain NNK1, hits give low values",0.951
same,normalized growth,"strain TSCII, hits give low values",0.954
